The sequences below were run against HOXB4 (Homo sapiens, UniProt P17483 148-234) (assay: PBM; 200 nM protein, PBS). Details: dsDNA, one strand shown.
HOXB4 (Homo sapiens, UniProt P17483 148-234), sequence (P17483 148-234): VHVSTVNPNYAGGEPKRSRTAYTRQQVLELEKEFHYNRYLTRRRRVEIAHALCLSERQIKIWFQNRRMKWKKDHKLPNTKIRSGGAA

In order of rising binding signal:
1. CCCGAGGA  7.28 upbm affinity estimate (log intensity, higher = more binding, comparable within an allelic series)
2. CGTGCCGC  7.33 upbm affinity estimate (log intensity, higher = more binding, comparable within an allelic series)
3. CTCCCGGC  7.38 upbm affinity estimate (log intensity, higher = more binding, comparable within an allelic series)
4. GCTGGCGA  7.41 upbm affinity estimate (log intensity, higher = more binding, comparable within an allelic series)
5. CGGGAAAG  7.44 upbm affinity estimate (log intensity, higher = more binding, comparable within an allelic series)
6. CGGGATGC  7.47 upbm affinity estimate (log intensity, higher = more binding, comparable within an allelic series)
7. AGCCCCCA  7.49 upbm affinity estimate (log intensity, higher = more binding, comparable within an allelic series)
8. GTCCCAAC  7.52 upbm affinity estimate (log intensity, higher = more binding, comparable within an allelic series)
9. CTGGCGAC  7.56 upbm affinity estimate (log intensity, higher = more binding, comparable within an allelic series)
10. CCTGTCCC  7.61 upbm affinity estimate (log intensity, higher = more binding, comparable within an allelic series)
11. ACGTAGCA  7.63 upbm affinity estimate (log intensity, higher = more binding, comparable within an allelic series)
12. CCGACGGA  7.67 upbm affinity estimate (log intensity, higher = more binding, comparable within an allelic series)
13. GCGCGGGA  7.68 upbm affinity estimate (log intensity, higher = more binding, comparable within an allelic series)
14. AGCTTGGA  7.7 upbm affinity estimate (log intensity, higher = more binding, comparable within an allelic series)
15. CCACAGGC  7.72 upbm affinity estimate (log intensity, higher = more binding, comparable within an allelic series)
16. CTGGGGGA  7.75 upbm affinity estimate (log intensity, higher = more binding, comparable within an allelic series)
17. CAGAAGGC  7.78 upbm affinity estimate (log intensity, higher = more binding, comparable within an allelic series)
18. GCGGCTGA  7.8 upbm affinity estimate (log intensity, higher = more binding, comparable within an allelic series)
19. AGGTCCAC  7.8 upbm affinity estimate (log intensity, higher = more binding, comparable within an allelic series)
20. ACACGAGC  7.84 upbm affinity estimate (log intensity, higher = more binding, comparable within an allelic series)
21. CAACAGAG  7.94 upbm affinity estimate (log intensity, higher = more binding, comparable within an allelic series)
22. CGGGCTGC  7.97 upbm affinity estimate (log intensity, higher = more binding, comparable within an allelic series)
23. AAACGAGT  9.6 upbm affinity estimate (log intensity, higher = more binding, comparable within an allelic series)
24. CAATAAGA  9.65 upbm affinity estimate (log intensity, higher = more binding, comparable within an allelic series)
25. GGAGTAAA  9.68 upbm affinity estimate (log intensity, higher = more binding, comparable within an allelic series)
26. AATTTCTG  9.75 upbm affinity estimate (log intensity, higher = more binding, comparable within an allelic series)
27. GTTATAGA  9.85 upbm affinity estimate (log intensity, higher = more binding, comparable within an allelic series)
28. ATAAGCGC  9.9 upbm affinity estimate (log intensity, higher = more binding, comparable within an allelic series)
29. CTATTTGA  9.99 upbm affinity estimate (log intensity, higher = more binding, comparable within an allelic series)
30. ATATGATG  10 upbm affinity estimate (log intensity, higher = more binding, comparable within an allelic series)
31. TCATTGGA  10.1 upbm affinity estimate (log intensity, higher = more binding, comparable within an allelic series)
32. AAATGTTA  10.3 upbm affinity estimate (log intensity, higher = more binding, comparable within an allelic series)
33. ATGAGTTA  10.4 upbm affinity estimate (log intensity, higher = more binding, comparable within an allelic series)
34. CATTTGCG  10.6 upbm affinity estimate (log intensity, higher = more binding, comparable within an allelic series)
35. AACGATAT  10.7 upbm affinity estimate (log intensity, higher = more binding, comparable within an allelic series)
36. AATTGGTA  10.7 upbm affinity estimate (log intensity, higher = more binding, comparable within an allelic series)
37. AGATGATG  10.8 upbm affinity estimate (log intensity, higher = more binding, comparable within an allelic series)
38. ATTAGTTG  11.2 upbm affinity estimate (log intensity, higher = more binding, comparable within an allelic series)
39. ACTAATAA  12 upbm affinity estimate (log intensity, higher = more binding, comparable within an allelic series)
40. GATCGTTA  12.3 upbm affinity estimate (log intensity, higher = more binding, comparable within an allelic series)

Each sequence was assayed against HOXB4 (Homo sapiens, UniProt P17483 148-234, V174I) (assay: PBM; 200 nM protein, PBS). Details: dsDNA, one strand shown.
HOXB4 (Homo sapiens, UniProt P17483 148-234, V174I), sequence (P17483 148-234 V174I): as the sequence (P17483 148-234) above, with V27I counted along it

In order of falling binding signal:
1. GATCGTTA  12.8 upbm affinity estimate (log intensity, higher = more binding, comparable within an allelic series)
2. ACTAATAA  12.5 upbm affinity estimate (log intensity, higher = more binding, comparable within an allelic series)
3. ATTAGTTG  11.5 upbm affinity estimate (log intensity, higher = more binding, comparable within an allelic series)
4. AGATGATG  11.1 upbm affinity estimate (log intensity, higher = more binding, comparable within an allelic series)
5. AATTGGTA  11 upbm affinity estimate (log intensity, higher = more binding, comparable within an allelic series)
6. AACGATAT  10.9 upbm affinity estimate (log intensity, higher = more binding, comparable within an allelic series)
7. CATTTGCG  10.8 upbm affinity estimate (log intensity, higher = more binding, comparable within an allelic series)
8. ATGAGTTA  10.6 upbm affinity estimate (log intensity, higher = more binding, comparable within an allelic series)
9. AAATGTTA  10.4 upbm affinity estimate (log intensity, higher = more binding, comparable within an allelic series)
10. ATATGATG  10.1 upbm affinity estimate (log intensity, higher = more binding, comparable within an allelic series)
11. ATAAGCGC  10 upbm affinity estimate (log intensity, higher = more binding, comparable within an allelic series)
12. CTATTTGA  9.85 upbm affinity estimate (log intensity, higher = more binding, comparable within an allelic series)
13. TCATTGGA  9.83 upbm affinity estimate (log intensity, higher = more binding, comparable within an allelic series)
14. GGAGTAAA  9.73 upbm affinity estimate (log intensity, higher = more binding, comparable within an allelic series)
15. GTTATAGA  9.7 upbm affinity estimate (log intensity, higher = more binding, comparable within an allelic series)
16. AATTTCTG  9.62 upbm affinity estimate (log intensity, higher = more binding, comparable within an allelic series)
17. CAATAAGA  9.56 upbm affinity estimate (log intensity, higher = more binding, comparable within an allelic series)
18. AAACGAGT  9.41 upbm affinity estimate (log intensity, higher = more binding, comparable within an allelic series)
19. CCACAGGC  7.85 upbm affinity estimate (log intensity, higher = more binding, comparable within an allelic series)
20. CGGGCTGC  7.82 upbm affinity estimate (log intensity, higher = more binding, comparable within an allelic series)
21. CCTGTCCC  7.76 upbm affinity estimate (log intensity, higher = more binding, comparable within an allelic series)
22. ACGTAGCA  7.7 upbm affinity estimate (log intensity, higher = more binding, comparable within an allelic series)
23. CAGAAGGC  7.7 upbm affinity estimate (log intensity, higher = more binding, comparable within an allelic series)
24. ACACGAGC  7.68 upbm affinity estimate (log intensity, higher = more binding, comparable within an allelic series)
25. CAACAGAG  7.66 upbm affinity estimate (log intensity, higher = more binding, comparable within an allelic series)
26. AGGTCCAC  7.65 upbm affinity estimate (log intensity, higher = more binding, comparable within an allelic series)
27. AGCTTGGA  7.63 upbm affinity estimate (log intensity, higher = more binding, comparable within an allelic series)
28. GTCCCAAC  7.63 upbm affinity estimate (log intensity, higher = more binding, comparable within an allelic series)
29. AGCCCCCA  7.6 upbm affinity estimate (log intensity, higher = more binding, comparable within an allelic series)
30. CCCGAGGA  7.6 upbm affinity estimate (log intensity, higher = more binding, comparable within an allelic series)
31. CGTGCCGC  7.57 upbm affinity estimate (log intensity, higher = more binding, comparable within an allelic series)
32. CGGGATGC  7.57 upbm affinity estimate (log intensity, higher = more binding, comparable within an allelic series)
33. CGGGAAAG  7.56 upbm affinity estimate (log intensity, higher = more binding, comparable within an allelic series)
34. CTCCCGGC  7.56 upbm affinity estimate (log intensity, higher = more binding, comparable within an allelic series)
35. CCGACGGA  7.56 upbm affinity estimate (log intensity, higher = more binding, comparable within an allelic series)
36. GCGGCTGA  7.53 upbm affinity estimate (log intensity, higher = more binding, comparable within an allelic series)
37. CTGGGGGA  7.53 upbm affinity estimate (log intensity, higher = more binding, comparable within an allelic series)
38. GCGCGGGA  7.49 upbm affinity estimate (log intensity, higher = more binding, comparable within an allelic series)
39. CTGGCGAC  7.45 upbm affinity estimate (log intensity, higher = more binding, comparable within an allelic series)
40. GCTGGCGA  7.45 upbm affinity estimate (log intensity, higher = more binding, comparable within an allelic series)
